# Source: the supplement of paper PMC11732987, “Enantioselective OTUD7B fragment discovery through chemoproteomics screening and high-throughput optimisation” (Communications Chemistry, 2025)
# Target: USP14 (UniProt P54578)
# Assay: log2 ratio of Biotin-Ahx-Ub-VS probe labelling (fragment/DMSO); higher = less target engagement (more negative = stronger competition), active = hit call of the paper (q ≤ 0.05, log2 ratio ≤ -1)
# Details: compound concentration: 200 uM; treatment time: 3 h
# Experimental: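 Competitive ABPP in HEK293T cell lysate. Lysates were treated with each chloroacetamide fragment at 200 µM for 3 h, then with Biotin-Ahx-Ub-VS (0.5 µM, 1 h), NeutrAvidin-enriched and analysed by diaPASEF LC-MS/MS. Protein LFQ was median-normalised; average log2 ratio is fragment/DMSO from an unpaired t-test (n=3 treated, n=44 DMSO). Hits: q ≤ 0.05, log2 ratio ≤ -1, unique peptides ≥ 2.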
# USP14, sequence (P54578 whole entry, the tested form may be a part): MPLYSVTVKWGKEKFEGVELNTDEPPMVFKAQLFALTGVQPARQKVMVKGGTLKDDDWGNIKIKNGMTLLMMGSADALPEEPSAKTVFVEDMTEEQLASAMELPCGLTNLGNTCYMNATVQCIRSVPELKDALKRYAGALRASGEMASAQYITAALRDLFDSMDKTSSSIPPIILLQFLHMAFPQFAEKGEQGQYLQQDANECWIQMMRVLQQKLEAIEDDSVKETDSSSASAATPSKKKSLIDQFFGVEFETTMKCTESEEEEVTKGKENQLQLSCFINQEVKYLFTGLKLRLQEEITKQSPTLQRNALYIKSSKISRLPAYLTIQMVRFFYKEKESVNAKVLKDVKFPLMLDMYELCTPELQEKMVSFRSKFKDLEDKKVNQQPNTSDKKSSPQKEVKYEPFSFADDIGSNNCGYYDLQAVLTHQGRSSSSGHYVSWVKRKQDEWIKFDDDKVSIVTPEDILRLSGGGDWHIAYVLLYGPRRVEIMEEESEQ
row,Compound,log2 ratio of Biotin-Ahx-Ub-VS probe labelling
1,COc1cccc(CN(C)C(=O)CCl)c1,-0.252 (inactive)
2,Cl.O=C(CCl)N1CCCC(c2ncc[nH]2)C1 (configuration not stated),-0.141 (inactive)
3,CCN1C(=O)C2CN(C(=O)CCl)CCN2C1=O (configuration not stated),-0.176 (inactive)
4,CN(CCC(O)c1ccc(Br)cc1)C(=O)CCl (configuration not stated),-0.442 (inactive)
5,C[C@@H](NC(=O)CCl)c1cccc(C#N)c1,-0.243 (inactive)
6,Cl.O=C(CCl)NCCN1CCc2ccccc21,-0.483 (inactive)
7,Cc1ccc(CN(CCO)C(=O)CCl)cc1,-0.249 (inactive)
